This is an account of results in PubChem BioAssay (EPA / NIEHS).

Inconclusive results are not listed. Calls of active or inactive are those of the source. The calls were made as follows: active = hit-call score of the fitted dose curve at least 0.9, where 1 is the maximum; inconclusive = response in the unintended direction; inactive = score below 0.9.

chicken Estrogen Receptor (ESR1), ESR1 (gene 396099), sequence (P06212 whole entry, looked up, the tested form may be a part): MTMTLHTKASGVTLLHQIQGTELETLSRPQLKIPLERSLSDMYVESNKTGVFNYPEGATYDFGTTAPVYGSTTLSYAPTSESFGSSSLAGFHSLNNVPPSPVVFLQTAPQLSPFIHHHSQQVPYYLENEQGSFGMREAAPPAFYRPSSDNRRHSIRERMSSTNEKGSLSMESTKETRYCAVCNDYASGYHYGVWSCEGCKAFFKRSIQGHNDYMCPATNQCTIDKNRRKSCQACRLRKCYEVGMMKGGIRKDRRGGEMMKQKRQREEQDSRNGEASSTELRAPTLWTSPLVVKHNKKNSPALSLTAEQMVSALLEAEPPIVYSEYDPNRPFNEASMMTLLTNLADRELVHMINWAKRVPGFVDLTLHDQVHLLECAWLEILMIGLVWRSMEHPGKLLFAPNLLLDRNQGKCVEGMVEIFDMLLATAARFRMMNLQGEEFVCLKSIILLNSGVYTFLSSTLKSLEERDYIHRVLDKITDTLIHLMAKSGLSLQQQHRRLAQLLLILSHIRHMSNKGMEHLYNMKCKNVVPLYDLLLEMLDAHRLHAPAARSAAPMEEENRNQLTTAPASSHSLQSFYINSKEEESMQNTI

The test system of the first assay is frog Estrogen Receptor (ESR1), gene 398734. In words: ATG_frER1_XSP1: Attagene TRANS-FACTORIAL Multi-Species (XSP1) HepG2 Assay for frog Estrogen Receptor (ESR1) (AID 2283777). A digest of the protocol: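 After transient transfection and 24 h compound treatment, total RNA from HepG2 cells was reverse-transcribed, amplified, FAM-labeled and resolved by capillary electrophoresis. Signal increases were fitted against DMSO controls.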
Take `CC/C(=C(/CC)c1ccc(O)cc1)c1ccc(O)cc1`: the AC50 was 0.0517 nM (active).

Turning to `C[C@]12CC[C@@H]3c4ccc(O)cc4CC[C@H]3[C@@H]1CCC2=O`, the AC50 was 3.11 nM (active).

As to `Cc1c2ccccc2c(C)c2c1ccc1ccccc12`, the AC50 is 5910 nM (active).

Regarding `CC(C)(c1cc(Br)c(O)c(Br)c1)c1cc(Br)c(O)c(Br)c1`, the molecule was called inactive.

The next assay concerns zebrafish Estrogen Receptor (ESR2A), gene 317734. In words: ATG_zfER2a_XSP1: Attagene TRANS-FACTORIAL Multi-Species (XSP1) HepG2 Assay for zebrafish Estrogen Receptor (ESR2A) (AID 2283778). The gist of the method:
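Gain-of-signal reporter transcription readout from GAL4-UAS units in transiently transfected HepG2 cells, 24 h exposure, 3 nM 6-alpha-fluorotestosterone co-present. Detection by RT-PCR with capillary electrophoresis fluorescence.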
As to `CC/C(=C(/CC)c1ccc(O)cc1)c1ccc(O)cc1`, the AC50 was 0.0485 nM (active).

Take `C[C@]12CC[C@@H]3c4ccc(O)cc4CC[C@H]3[C@@H]1CCC2=O`: the AC50 was 3.83 nM (active).

Regarding `Cc1c2ccccc2c(C)c2c1ccc1ccccc12`, the AC50 was 15700 nM (active).

`CC(C)(c1cc(Br)c(O)c(Br)c1)c1cc(Br)c(O)c(Br)c1`: the outcome was inactive.

Another assay concerns the target chicken Estrogen Receptor (ESR1), ESR1 (gene 396099) (UniProt P06212). Description: ATG_chERa_XSP1: Attagene TRANS-FACTORIAL Multi-Species (XSP1) HepG2 Assay for chicken Estrogen Receptor (ESR1) (AID 2283779). A digest of the protocol: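 Gain-of-signal reporter transcription, relative to DMSO, was scored in transiently transfected HepG2 cells after a 24 h dose. Fluorescence intensity of amplified, digested reporter cDNA fragments served as the endpoint.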
In the case of `CC/C(=C(/CC)c1ccc(O)cc1)c1ccc(O)cc1`, the AC50 was 0.0429 nM (active).

Take `C[C@]12CC[C@@H]3c4ccc(O)cc4CC[C@H]3[C@@H]1CCC2=O`: the AC50 was 5.08 nM (active).

As to `Cc1c2ccccc2c(C)c2c1ccc1ccccc12`, the AC50 was 5860 nM (active).

`CC(C)(c1cc(Br)c(O)c(Br)c1)c1cc(Br)c(O)c(Br)c1`: the call was inactive.

The term AC50 denotes the concentration at which the activity in the assay is half-maximal.
